Key:
Experiment in all cases: DAPPL (digital affinity profiling via proximity ligation, sequencing); 10 mM Tris-HCl pH 7.5, 50 mM NaCl, 1 mM DTT, 4% glycerol, room temperature, 30 min; GST-TFs on glutathione beads, 16-mer random dsDNA library, 0.1% formaldehyde crosslink after washing; high values mean tight binding
Settings in all cases: protein: recombinant; tags: N-terminal GST; dsDNA, one strand shown
[1] = molecular target: T1, FLI1 (Homo sapiens, UniProt Q01543 1-452)
T1 sequence: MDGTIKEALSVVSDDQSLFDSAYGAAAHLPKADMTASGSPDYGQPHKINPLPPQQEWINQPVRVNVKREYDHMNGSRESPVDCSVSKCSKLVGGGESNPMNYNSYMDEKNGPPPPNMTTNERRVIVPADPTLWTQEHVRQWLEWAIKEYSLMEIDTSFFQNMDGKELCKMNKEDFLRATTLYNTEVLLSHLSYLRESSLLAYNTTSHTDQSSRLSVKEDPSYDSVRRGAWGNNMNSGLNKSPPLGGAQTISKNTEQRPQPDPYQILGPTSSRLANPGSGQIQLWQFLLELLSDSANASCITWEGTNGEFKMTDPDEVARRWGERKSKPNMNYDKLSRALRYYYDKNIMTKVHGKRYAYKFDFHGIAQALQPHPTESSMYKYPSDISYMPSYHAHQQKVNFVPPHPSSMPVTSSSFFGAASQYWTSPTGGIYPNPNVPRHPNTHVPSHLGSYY
How it was run: (§1)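 The binding signal reported is, for every hexamer, its read frequency for a factor over its read frequency for the tag-only sample. Reads came from pools of yeast-expressed, GST-fused human transcription factors on glutathione beads, barcoded with DNA and mixed with that sample, which were incubated with 200 nmole of a random double-stranded 16-mer DNA library in Tris/NaCl/DTT/glycerol buffer at room temperature for 30 min. After washing, the pools were crosslinked with 0.1% formaldehyde, proximity-ligated with BsaI/T4 ligase for 1 h at 37 °C, PCR-amplified and sequenced on an Illumina NextSeq500.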

[2] = molecular target: T2, ELK1 (Homo sapiens, UniProt P19419 1-428)
T2 sequence: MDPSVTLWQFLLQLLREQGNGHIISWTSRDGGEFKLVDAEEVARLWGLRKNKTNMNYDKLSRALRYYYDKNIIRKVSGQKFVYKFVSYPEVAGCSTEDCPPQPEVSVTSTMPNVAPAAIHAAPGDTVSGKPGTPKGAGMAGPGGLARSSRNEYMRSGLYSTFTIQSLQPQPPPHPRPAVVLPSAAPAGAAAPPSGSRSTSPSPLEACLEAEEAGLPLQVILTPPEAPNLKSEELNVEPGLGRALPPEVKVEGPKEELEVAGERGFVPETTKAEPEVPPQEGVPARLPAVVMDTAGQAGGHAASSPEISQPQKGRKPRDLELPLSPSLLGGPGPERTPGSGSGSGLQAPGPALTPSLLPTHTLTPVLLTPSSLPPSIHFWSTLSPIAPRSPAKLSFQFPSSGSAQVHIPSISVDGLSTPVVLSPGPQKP
How it was run: as §1

[3] = molecular target: T3, GABPA (Homo sapiens, UniProt Q06546 1-454)
T3 sequence: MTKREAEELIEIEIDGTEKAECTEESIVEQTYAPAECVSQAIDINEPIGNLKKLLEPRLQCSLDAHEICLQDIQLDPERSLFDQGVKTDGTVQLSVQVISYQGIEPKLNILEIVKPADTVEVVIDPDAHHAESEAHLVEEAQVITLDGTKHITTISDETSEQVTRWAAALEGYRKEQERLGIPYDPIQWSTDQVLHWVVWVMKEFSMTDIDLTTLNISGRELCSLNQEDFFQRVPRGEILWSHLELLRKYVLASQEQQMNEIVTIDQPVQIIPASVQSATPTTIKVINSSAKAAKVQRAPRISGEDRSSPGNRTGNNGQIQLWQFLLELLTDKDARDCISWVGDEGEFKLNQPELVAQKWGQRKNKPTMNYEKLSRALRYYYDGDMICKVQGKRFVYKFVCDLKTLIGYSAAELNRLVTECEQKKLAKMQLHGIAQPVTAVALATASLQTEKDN
How it was run: as §1

[4] = molecular target: T4, ERG (Homo sapiens, UniProt P11308 1-479)
T4 sequence: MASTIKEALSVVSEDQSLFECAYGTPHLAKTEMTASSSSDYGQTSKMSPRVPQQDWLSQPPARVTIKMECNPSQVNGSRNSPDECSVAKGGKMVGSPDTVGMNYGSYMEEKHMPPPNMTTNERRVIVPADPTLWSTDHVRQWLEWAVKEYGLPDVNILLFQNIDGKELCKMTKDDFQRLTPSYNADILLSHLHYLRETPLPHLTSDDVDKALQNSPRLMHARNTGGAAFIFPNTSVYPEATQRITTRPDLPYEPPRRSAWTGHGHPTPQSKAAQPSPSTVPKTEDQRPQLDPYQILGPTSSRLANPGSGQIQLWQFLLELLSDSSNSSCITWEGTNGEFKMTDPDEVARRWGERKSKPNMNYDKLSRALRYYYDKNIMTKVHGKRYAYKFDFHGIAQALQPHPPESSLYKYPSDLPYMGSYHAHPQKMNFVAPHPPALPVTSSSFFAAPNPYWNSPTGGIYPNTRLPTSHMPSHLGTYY
How it was run: as §1

[5] = molecular target: ELF1 (Homo sapiens, UniProt P32519 1-619)
How it was run: as §1

[6] = molecular target: T5, EHF (Homo sapiens, UniProt Q9NZC4 1-300)
T5 sequence: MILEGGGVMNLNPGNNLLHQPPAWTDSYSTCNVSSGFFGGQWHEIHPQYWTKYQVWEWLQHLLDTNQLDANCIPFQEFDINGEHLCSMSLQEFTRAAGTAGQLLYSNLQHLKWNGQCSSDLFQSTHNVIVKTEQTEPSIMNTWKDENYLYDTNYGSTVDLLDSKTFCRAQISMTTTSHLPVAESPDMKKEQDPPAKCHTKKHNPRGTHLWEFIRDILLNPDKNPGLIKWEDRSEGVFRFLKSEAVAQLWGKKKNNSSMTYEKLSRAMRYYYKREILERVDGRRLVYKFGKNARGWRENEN
How it was run: as §1

[7] = molecular target: SPI1 (Homo sapiens, UniProt P17947 1-270)
How it was run: as §1

[8] = molecular target: SPIB (Homo sapiens, UniProt Q01892 1-262)
How it was run: as §1

[9] = molecular target: T6, ELK3 (Homo sapiens, UniProt P41970 1-407)
T6 sequence: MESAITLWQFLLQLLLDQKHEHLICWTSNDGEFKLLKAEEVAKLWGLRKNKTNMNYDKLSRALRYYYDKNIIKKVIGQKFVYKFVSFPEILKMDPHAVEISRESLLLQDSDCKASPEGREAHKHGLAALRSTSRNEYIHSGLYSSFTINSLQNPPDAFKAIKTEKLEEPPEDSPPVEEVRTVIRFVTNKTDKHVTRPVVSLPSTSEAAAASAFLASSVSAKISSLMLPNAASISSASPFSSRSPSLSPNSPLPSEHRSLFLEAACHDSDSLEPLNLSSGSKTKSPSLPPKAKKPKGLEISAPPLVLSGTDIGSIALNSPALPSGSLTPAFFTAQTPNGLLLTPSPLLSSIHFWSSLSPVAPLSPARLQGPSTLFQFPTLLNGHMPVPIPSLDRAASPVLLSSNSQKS
How it was run: as §1

ELF1, sequence (P32519 whole entry): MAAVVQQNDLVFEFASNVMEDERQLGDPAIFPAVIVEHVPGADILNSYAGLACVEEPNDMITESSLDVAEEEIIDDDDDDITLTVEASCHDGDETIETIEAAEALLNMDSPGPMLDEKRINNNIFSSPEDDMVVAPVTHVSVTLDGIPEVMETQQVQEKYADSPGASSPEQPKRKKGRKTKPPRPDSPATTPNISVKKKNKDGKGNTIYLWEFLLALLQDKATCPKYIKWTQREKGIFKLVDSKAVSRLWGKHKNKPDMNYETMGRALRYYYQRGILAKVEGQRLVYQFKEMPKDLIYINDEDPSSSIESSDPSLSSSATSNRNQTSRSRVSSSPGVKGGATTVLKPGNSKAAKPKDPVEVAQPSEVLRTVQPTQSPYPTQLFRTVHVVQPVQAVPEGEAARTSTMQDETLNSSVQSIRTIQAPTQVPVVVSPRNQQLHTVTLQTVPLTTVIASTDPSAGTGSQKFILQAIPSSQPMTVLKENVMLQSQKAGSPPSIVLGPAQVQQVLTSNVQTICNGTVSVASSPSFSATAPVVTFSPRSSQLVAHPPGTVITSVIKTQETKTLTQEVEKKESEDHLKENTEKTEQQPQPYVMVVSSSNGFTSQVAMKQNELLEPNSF
SPIB, sequence (Q01892 whole entry): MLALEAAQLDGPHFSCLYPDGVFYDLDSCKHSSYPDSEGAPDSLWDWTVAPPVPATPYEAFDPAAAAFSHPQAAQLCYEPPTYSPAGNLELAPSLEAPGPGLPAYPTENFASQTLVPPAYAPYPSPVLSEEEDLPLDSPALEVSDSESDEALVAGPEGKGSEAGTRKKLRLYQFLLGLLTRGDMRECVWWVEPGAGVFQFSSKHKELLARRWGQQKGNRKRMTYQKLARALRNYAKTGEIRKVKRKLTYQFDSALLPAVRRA

Sequence | binding signal [1] | binding signal [2] | binding signal [3] | binding signal [4] | binding signal [5] | binding signal [6] | binding signal [7] | binding signal [8] | binding signal [9]
TGAATT | 1.15 fold enrichment (6-mer frequency, TF over GST control) | 1.09 fold enrichment (6-mer frequency, TF over GST control) | 1.19 fold enrichment (6-mer frequency, TF over GST control) | 1.17 fold enrichment (6-mer frequency, TF over GST control) | 1.1 fold enrichment (6-mer frequency, TF over GST control) | 1.17 fold enrichment (6-mer frequency, TF over GST control) | 1.22 fold enrichment (6-mer frequency, TF over GST control) | 1.19 fold enrichment (6-mer frequency, TF over GST control) | 1.06 fold enrichment (6-mer frequency, TF over GST control)
CCCTAC | 1.5 fold enrichment (6-mer frequency, TF over GST control) | 1.49 fold enrichment (6-mer frequency, TF over GST control) | 1.33 fold enrichment (6-mer frequency, TF over GST control) | 1.33 fold enrichment (6-mer frequency, TF over GST control) | 1.4 fold enrichment (6-mer frequency, TF over GST control) | 1.33 fold enrichment (6-mer frequency, TF over GST control) | 1.36 fold enrichment (6-mer frequency, TF over GST control) | 1.25 fold enrichment (6-mer frequency, TF over GST control) | 1.65 fold enrichment (6-mer frequency, TF over GST control)
AATGTT | 1.55 fold enrichment (6-mer frequency, TF over GST control) | 1.47 fold enrichment (6-mer frequency, TF over GST control) | 1.49 fold enrichment (6-mer frequency, TF over GST control) | 1.48 fold enrichment (6-mer frequency, TF over GST control) | 1.57 fold enrichment (6-mer frequency, TF over GST control) | 1.56 fold enrichment (6-mer frequency, TF over GST control) | 1.47 fold enrichment (6-mer frequency, TF over GST control) | 1.58 fold enrichment (6-mer frequency, TF over GST control) | 1.47 fold enrichment (6-mer frequency, TF over GST control)
TTAAGG | 1.14 fold enrichment (6-mer frequency, TF over GST control) | 1.14 fold enrichment (6-mer frequency, TF over GST control) | 1.2 fold enrichment (6-mer frequency, TF over GST control) | 1.18 fold enrichment (6-mer frequency, TF over GST control) | 1.13 fold enrichment (6-mer frequency, TF over GST control) | 1.13 fold enrichment (6-mer frequency, TF over GST control) | 1.26 fold enrichment (6-mer frequency, TF over GST control) | 1.15 fold enrichment (6-mer frequency, TF over GST control) | 1.06 fold enrichment (6-mer frequency, TF over GST control)
TTCTTC | 1.92 fold enrichment (6-mer frequency, TF over GST control) | 1.87 fold enrichment (6-mer frequency, TF over GST control) | 1.79 fold enrichment (6-mer frequency, TF over GST control) | 1.87 fold enrichment (6-mer frequency, TF over GST control) | 1.85 fold enrichment (6-mer frequency, TF over GST control) | 1.75 fold enrichment (6-mer frequency, TF over GST control) | 1.8 fold enrichment (6-mer frequency, TF over GST control) | 1.9 fold enrichment (6-mer frequency, TF over GST control) | 2.25 fold enrichment (6-mer frequency, TF over GST control)
TTTATC | 1.25 fold enrichment (6-mer frequency, TF over GST control) | 1.27 fold enrichment (6-mer frequency, TF over GST control) | 1.25 fold enrichment (6-mer frequency, TF over GST control) | 1.22 fold enrichment (6-mer frequency, TF over GST control) | 1.21 fold enrichment (6-mer frequency, TF over GST control) | 1.36 fold enrichment (6-mer frequency, TF over GST control) | 1.26 fold enrichment (6-mer frequency, TF over GST control) | 1.28 fold enrichment (6-mer frequency, TF over GST control) | 1.37 fold enrichment (6-mer frequency, TF over GST control)
AACATC | 1.5 fold enrichment (6-mer frequency, TF over GST control) | 1.35 fold enrichment (6-mer frequency, TF over GST control) | 1.41 fold enrichment (6-mer frequency, TF over GST control) | 1.48 fold enrichment (6-mer frequency, TF over GST control) | 1.45 fold enrichment (6-mer frequency, TF over GST control) | 1.51 fold enrichment (6-mer frequency, TF over GST control) | 1.45 fold enrichment (6-mer frequency, TF over GST control) | 1.37 fold enrichment (6-mer frequency, TF over GST control) | 1.47 fold enrichment (6-mer frequency, TF over GST control)

From paper PMC7862700, “An all-to-all approach to the identification of sequence-specific readers for epigenetic DNA modifications on cytosine”
